Screens as filed in PubChem.
MARV entry inh = qHTS for inhibitors of binding or entry into cells for Marburg Virus. 300,000 tested, 1.8% active. Marburg virus pseudotyped entry inhibition, cell reporter. AID 540276, 2011. Potency, µM (series often up to 37.8 µM), hits mostly inhibitors; calls by dose curve; tested in HEK293 cells
FBPA Giardia inh = qHTS Assay for Inhibitors of Fructose-1,6-bisphosphate Aldolase from Giardia Lamblia; 290,000 tested, 0.71% active; Potency, µM (doses to about 59.6 µM), hits mostly inhibitors; purified Giardia FBPA; A8B2U2; note: nearly all actives have a fitted effect of over 55% in size
Target sequence (A8B2U2 whole entry, looked up): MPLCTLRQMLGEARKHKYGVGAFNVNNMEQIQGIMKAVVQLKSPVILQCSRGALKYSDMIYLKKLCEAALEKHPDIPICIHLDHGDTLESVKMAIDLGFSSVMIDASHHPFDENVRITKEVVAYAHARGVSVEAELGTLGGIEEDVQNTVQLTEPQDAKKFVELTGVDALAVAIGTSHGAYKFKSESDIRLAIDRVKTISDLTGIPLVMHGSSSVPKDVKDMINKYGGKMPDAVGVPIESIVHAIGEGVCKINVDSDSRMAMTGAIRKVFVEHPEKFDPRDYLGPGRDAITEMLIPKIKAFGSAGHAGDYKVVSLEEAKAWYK
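Giardia FBPA (40 nM reagent) was preincubated 10 min at RT with compound (up to 57.5 uM final), then substrate plus GAPDH/TPI/NAD/arsenate coupling system with diaphorase/resazurin was added; resorufin fluorescence (525/598 nm) was read after 20 min.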
HCMV antiviral = qHTS Assay for inhibitors of the human cytomegalovirus (HCMV) | HFF cells, HCMV-luciferase reporter, 72 h; stronger effect = lower value | activity change, negative = inhibition, % at 57.5 µM | 410,000 tested, 4.5% active | AID 1259415, 2018; in the data active = activity change below about -60%; inconclusive = no clear call, values can overlap the other calls; inactive = above about -39%
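Luciferase read-out from HCMV-luciferase-infected HFFs (MOI 1 PFU/cell) 72 h post infection at 37C; compounds added after 16 h cell attachment; activity normalized between buffer-only basal and Salinomycin (10uM) inhibitor controls.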
Lassa entry inh = qHTS for Inhibitors of binding or entry into cells for Lassa Virus; Lassa virus pseudotype entry inhibition, cell reporter; Potency, µM (series often up to 37.9 µM), hits mostly inhibitors; 300,000 tested, 1.2% active; AID 540256, 2011; calls by dose curve; tested in HEK293 cells; note: nearly all actives have a fitted effect of over 50% in size
FMDV antiviral = High Throughput Screening for Foot and Mouth Disease Virus Antivirals; FMDV antiviral cell-based qHTS; Potency, µM (series often up to 57.9 µM), hits mostly inhibitors; 410,000 tested, 1.2% active; calls by dose curve; tested in HEK293T cells; note: read-out not given here; nearly all actives have a fitted effect of over 45% in size
HCV inh = qHTS Assay for Inhibitors of Hepatitis C Virus (HCV) | Huh7.5.1 HCVcc-Cre infection, luciferase reporter, 44 h | Potency, µM (top dose mostly 41.8 µM), hits mostly inhibitors | 340,000 tested, 3.4% active
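Infectious HCVcc-Cre (~0.5 moi) was added to cells just after compound, with cells seeded 4 h earlier at 1,000 per well. Luciferase activity after 44 h culture reported infection; substrate was incubated 15 min at room temperature before reading.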
Each line names hits and unclear results; the compound was inactive in the other large screens; ! = a repeat was not active. Most compounds without a hit are left out; they make up all but 8.3% or so of the library. Unless noted, calls come from the whole dose curve; as a rule, active = well fitted curve in the direction sought with a large enough effect; inconclusive = small, poorly fitted or top-dose-only effect, or another doubt; inactive = no such curve, though single readings can be large; an effect the other way counts as inactive or inconclusive.

C=CCNc1nc(-c2cc3ccccc3o2)cs1	MARV entry inh inconclusive, Lassa entry inh 7.9µM, HCV inh inconclusive
CCc1ccc2occ(CC(=O)Nc3ccc(C)c(C)c3)c2c1	MARV entry inh inconclusive, Lassa entry inh inconclusive (no result: FBPA Giardia inh, HCV inh)
COCCNc1nc(-c2ccccc2)nc2ccccc12	MARV entry inh inconclusive, Lassa entry inh inconclusive, HCV inh inconclusive
O=C(Cc1ccccc1[N+](=O)[O-])Nc1ccccc1C(=O)N1CCOCC1	Lassa entry inh 10µM
Cc1ccc(S(=O)(=O)N2C[C@@H]3CCCC[C@@H]3[C@@H](C)[C@H]2c2cn(Cc3ccccc3)c3ccccc23)cc1	HCMV antiviral -97, HCV inh inconclusive (no result: MARV entry inh, FBPA Giardia inh, Lassa entry inh)
CC1(C)Cc2nc3oc4c(=S)nc[nH]c4c3cc2CO1	MARV entry inh inconclusive, FBPA Giardia inh 11µM
O=C(Nc1ccc(F)cc1)c1cccc(N2C(=O)C3C4C=CC(C5CC45)C3C2=O)c1 (centres undefined)	Lassa entry inh inconclusive, FMDV antiviral inconclusive, HCV inh inconclusive
CCCn1c(=O)c2ccccc2n2c(SCc3cc(=O)n4ccsc4n3)nnc12	none (no result: FBPA Giardia inh, HCMV antiviral, Lassa entry inh, FMDV antiviral, HCV inh)
CCOC(=O)CCN1C(=O)[C@H]2[C@H]3[C@H](O)[C@H](O)C/C(=N/OC/C=C(\C)CCC=C(C)C)[C@H]3CC[C@@H]2C1=O	none (no result: MARV entry inh, HCMV antiviral, Lassa entry inh, FMDV antiviral, HCV inh)
COc1ccc(C(=O)c2coc3c2C(=O)C(=O)c2ccccc2-3)cc1	MARV entry inh inconclusive, FBPA Giardia inh 7.06µM, Lassa entry inh 11.2µM
COC(=O)c1ccc(CN2C(=O)[C@]3(O[C@H](C)CC4=CCCC43)c3c(Br)cccc32)cc1 (some centres undefined)	none (no result: FBPA Giardia inh, HCMV antiviral, Lassa entry inh, FMDV antiviral, HCV inh)
COc1ccc(C2c3c(oc4ccc(F)cc4c3=O)C(=O)N2Cc2ccc3c(c2)OCO3)cc1 (centres undefined)	none (no result: FBPA Giardia inh, HCV inh)
CN(/C=C/c1c([N+](=O)[O-])c(=O)n(C)c(=O)n1C)c1ccccc1	none
CNC(=O)CSc1ncnc2c1cnn2-c1ccccc1	none
Cc1ccccc1-n1nnnc1Sc1nnnn1-c1ccccc1	MARV entry inh inconclusive, HCMV antiviral inconclusive, Lassa entry inh inconclusive, FMDV antiviral 8.91µM, HCV inh inconclusive
CCN(CC)CCCNc1nc(-c2ccccc2)nc2ccccc12	MARV entry inh 16.4µM, HCMV antiviral inconclusive, Lassa entry inh inconclusive, HCV inh 10µM (no result: FMDV antiviral)
CC(=O)Nc1cccc(NC(=O)CSc2nccn2Cc2ccco2)c1	HCMV antiviral -70! (no result: FBPA Giardia inh)
Cc1ccccc1C1=NOC2CN(C(=O)/C=C/c3ccccc3)CC12 (centres undefined)	none (no result: MARV entry inh, FBPA Giardia inh, Lassa entry inh, FMDV antiviral, HCV inh)
CCn1ccc(=N)cc1	none
CCOC(=O)C1=CCN(S(=O)(=O)c2ccc(C)cc2)C1c1ccc(CC)cc1 (centres undefined)	HCMV antiviral -96.8 (no result: MARV entry inh, FBPA Giardia inh, Lassa entry inh, HCV inh)
Cc1oc(-c2ccccc2Cl)nc1Cn1c(SCc2cccc(F)c2)nc2cccnc21	Lassa entry inh inconclusive (no result: MARV entry inh, FBPA Giardia inh, HCV inh)
COc1cccc([C@H]2Oc3ccc(OC)cc3C(=NO[C@@H](C)c3cn([C@H](CO)Cc4ccccc4)nn3)[C@H]2O)c1	none (no result: FBPA Giardia inh, HCMV antiviral, Lassa entry inh, FMDV antiviral, HCV inh)
CCOC(=O)COc1ccc(Br)cc1/C=C\c1[nH]c(=O)[nH]c(=O)c1[N+](=O)[O-]	FMDV antiviral 35.5µM
CC(=C\c1ccccc1)/C=C1/SC(=S)N(CCCC(=O)O)C1=O	MARV entry inh inconclusive, HCMV antiviral -82, Lassa entry inh inconclusive, FMDV antiviral inconclusive
COc1cc(C(=O)NCC(=O)N/N=C(\C)Cc2ccccc2)cc(OC)c1OC	HCMV antiviral inconclusive, Lassa entry inh inconclusive
COc1ccc(-c2cc(C)no2)cc1S(=O)(=O)N1CCN(c2ccccc2F)CC1	HCMV antiviral inconclusive, Lassa entry inh inconclusive, FMDV antiviral inconclusive, HCV inh 7.08µM (no result: MARV entry inh)
O=C(Nc1nc2cc3c(cc2s1)OCCO3)C1=COCCO1	HCMV antiviral active, FMDV antiviral 4µM (no result: MARV entry inh, Lassa entry inh)
CCN1C(=O)C(CC(=O)Nc2ccc(Br)cc2)N(CCCc2ccccc2)C1=S (centres undefined)	MARV entry inh inconclusive, HCMV antiviral inconclusive, Lassa entry inh 13µM, FMDV antiviral inconclusive, HCV inh inconclusive
Cc1ccc2c(c1)CN(CCNC(=O)c1cc3ccccc3oc1=O)CC(C)O2 (centres undefined)	none (no result: MARV entry inh, FBPA Giardia inh, HCMV antiviral, Lassa entry inh, HCV inh)
